This note sets out measurements from PMC7862700, “An all-to-all approach to the identification of sequence-specific readers for epigenetic DNA modifications on cytosine”.

Test in all cases: DAPPL (digital affinity profiling via proximity ligation, sequencing); 10 mM Tris-HCl pH 7.5, 50 mM NaCl, 1 mM DTT, 4% glycerol, room temperature, 30 min; GST-TFs on glutathione beads, 16-mer random dsDNA library, 0.1% formaldehyde crosslink after washing; high values mean tight binding
One assay has as its target T1, FEV (Homo sapiens, UniProt Q99581 1-238).
T1 sequence: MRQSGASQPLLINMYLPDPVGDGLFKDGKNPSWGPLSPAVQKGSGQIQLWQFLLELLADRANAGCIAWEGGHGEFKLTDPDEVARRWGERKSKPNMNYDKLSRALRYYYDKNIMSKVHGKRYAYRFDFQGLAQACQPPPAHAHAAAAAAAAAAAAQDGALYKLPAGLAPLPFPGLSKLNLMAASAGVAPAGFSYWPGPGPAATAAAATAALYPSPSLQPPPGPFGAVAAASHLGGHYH
The conditions noted are these: protein: recombinant; tags: N-terminal GST; dsDNA, one strand shown. In a few lines:
(§1)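 A tag-only sample was pooled with DNA-barcoded human transcription factors that had been expressed in yeast as GST fusions and captured on glutathione beads. The pools were incubated for 30 min at room temperature with 200 nmole of a random double-stranded 16-mer DNA library in Tris/NaCl/DTT/glycerol buffer, then washed, crosslinked with 0.1% formaldehyde, proximity-ligated (BsaI/T4 ligase, 1 h, 37 °C), PCR-amplified and sequenced on an Illumina NextSeq500. Binding signal is each hexamer's read frequency for a factor divided by its frequency for the tag-only sample.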

Another assay has as its target ETV5 (Homo sapiens, UniProt P41161 1-510). Particulars: protein: recombinant; tags: N-terminal GST; dsDNA, one strand shown. In a few lines: as §1
A further assay concerns the target HSF1 (Homo sapiens, UniProt Q00613 1-529). Particulars: protein: recombinant; tags: N-terminal GST; chain copies: 3; dsDNA, one strand shown. Summed up:
as §1

Another assay concerns the target T2, SPIC (Homo sapiens, UniProt Q8N5J4 1-248).
T2 sequence: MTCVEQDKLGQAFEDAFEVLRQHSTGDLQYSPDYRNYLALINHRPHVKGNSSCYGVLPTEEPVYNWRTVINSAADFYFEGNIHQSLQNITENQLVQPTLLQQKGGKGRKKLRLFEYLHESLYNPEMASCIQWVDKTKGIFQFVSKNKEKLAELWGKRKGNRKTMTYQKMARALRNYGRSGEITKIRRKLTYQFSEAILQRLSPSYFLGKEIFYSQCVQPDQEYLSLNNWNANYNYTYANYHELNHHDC
The conditions noted are these: protein: recombinant; tags: N-terminal GST; dsDNA, one strand shown. Summed up: as §1

For the next assay, the target named is ELF4 (Homo sapiens, UniProt Q99607 1-663). The conditions noted are these: protein: recombinant; tags: N-terminal GST; dsDNA, one strand shown. Summed up:
as §1

In the next assay the target is T3, ELK4 (Homo sapiens, UniProt P28324-2 1-405).
T3 sequence: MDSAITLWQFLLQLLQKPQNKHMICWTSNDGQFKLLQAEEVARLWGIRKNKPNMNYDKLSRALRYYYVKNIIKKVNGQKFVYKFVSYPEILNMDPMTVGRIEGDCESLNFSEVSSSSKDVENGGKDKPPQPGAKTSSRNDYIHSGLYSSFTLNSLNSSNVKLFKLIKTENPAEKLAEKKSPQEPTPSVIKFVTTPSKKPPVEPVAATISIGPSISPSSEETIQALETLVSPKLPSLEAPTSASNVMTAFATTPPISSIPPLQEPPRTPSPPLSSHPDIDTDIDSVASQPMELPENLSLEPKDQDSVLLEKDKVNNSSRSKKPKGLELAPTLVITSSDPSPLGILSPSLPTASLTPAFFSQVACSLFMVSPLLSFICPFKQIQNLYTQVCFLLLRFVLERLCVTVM
Particulars: protein: recombinant; tags: N-terminal GST; dsDNA, one strand shown. Summed up: as §1

The next assay addresses T4, ETV2 (Homo sapiens, UniProt O00321 1-342).
T4 sequence: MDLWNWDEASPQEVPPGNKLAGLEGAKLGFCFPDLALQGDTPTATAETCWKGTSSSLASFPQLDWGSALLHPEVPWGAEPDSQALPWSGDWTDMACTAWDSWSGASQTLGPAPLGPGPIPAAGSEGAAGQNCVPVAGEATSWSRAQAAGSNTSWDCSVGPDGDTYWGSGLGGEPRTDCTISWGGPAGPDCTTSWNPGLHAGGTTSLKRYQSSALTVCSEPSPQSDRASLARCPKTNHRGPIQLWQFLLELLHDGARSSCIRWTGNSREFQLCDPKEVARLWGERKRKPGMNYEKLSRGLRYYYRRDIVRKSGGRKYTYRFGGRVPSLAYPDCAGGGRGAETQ
The conditions noted are these: protein: recombinant; tags: N-terminal GST; dsDNA, one strand shown. In a few lines:
as §1

The next assay addresses T5, ELF3 (Homo sapiens, UniProt P78545 1-371).
T5 sequence: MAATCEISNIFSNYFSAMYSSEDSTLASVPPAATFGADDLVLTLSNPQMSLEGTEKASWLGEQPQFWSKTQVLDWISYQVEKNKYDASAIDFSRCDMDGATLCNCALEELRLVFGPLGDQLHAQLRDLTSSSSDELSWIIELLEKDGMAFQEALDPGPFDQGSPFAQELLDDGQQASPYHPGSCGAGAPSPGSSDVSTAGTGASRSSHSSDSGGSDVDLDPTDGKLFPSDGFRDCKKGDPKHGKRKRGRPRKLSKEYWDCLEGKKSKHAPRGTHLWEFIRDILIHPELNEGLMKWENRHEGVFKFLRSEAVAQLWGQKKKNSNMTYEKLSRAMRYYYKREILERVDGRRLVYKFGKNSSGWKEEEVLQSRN
Particulars: protein: recombinant; tags: N-terminal GST; dsDNA, one strand shown. Summed up: as §1

The next assay addresses CRX (Homo sapiens, UniProt O43186 1-299). Particulars: protein: recombinant; tags: N-terminal GST; dsDNA, one strand shown. In a few lines: as §1
A further assay concerns the target ETV1 (Homo sapiens, UniProt P50549 1-477). Particulars: protein: recombinant; tags: N-terminal GST; dsDNA, one strand shown. In a few lines: as §1
The target in the next assay is T6, ERF (Homo sapiens, UniProt P50548 1-548).
T6 sequence: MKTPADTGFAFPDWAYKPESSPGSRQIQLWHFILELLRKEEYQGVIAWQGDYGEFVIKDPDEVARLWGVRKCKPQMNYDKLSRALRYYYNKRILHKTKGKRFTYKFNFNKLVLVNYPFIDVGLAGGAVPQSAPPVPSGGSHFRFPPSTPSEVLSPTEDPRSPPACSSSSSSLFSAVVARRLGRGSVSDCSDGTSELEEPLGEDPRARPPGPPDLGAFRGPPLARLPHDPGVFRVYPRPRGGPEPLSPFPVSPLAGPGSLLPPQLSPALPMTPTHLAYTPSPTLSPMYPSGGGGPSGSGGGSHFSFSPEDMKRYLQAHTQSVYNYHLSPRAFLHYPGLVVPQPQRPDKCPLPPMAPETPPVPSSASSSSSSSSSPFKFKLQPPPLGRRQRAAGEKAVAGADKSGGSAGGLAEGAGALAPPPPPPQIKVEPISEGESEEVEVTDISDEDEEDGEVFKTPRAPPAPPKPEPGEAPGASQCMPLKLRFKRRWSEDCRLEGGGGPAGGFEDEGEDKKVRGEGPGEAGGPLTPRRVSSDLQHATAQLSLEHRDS
Particulars: protein: recombinant; tags: N-terminal GST; dsDNA, one strand shown. Summed up: as §1

A further assay concerns the target T7, ETV3L (Homo sapiens, UniProt Q6ZN32 1-361).
T7 sequence: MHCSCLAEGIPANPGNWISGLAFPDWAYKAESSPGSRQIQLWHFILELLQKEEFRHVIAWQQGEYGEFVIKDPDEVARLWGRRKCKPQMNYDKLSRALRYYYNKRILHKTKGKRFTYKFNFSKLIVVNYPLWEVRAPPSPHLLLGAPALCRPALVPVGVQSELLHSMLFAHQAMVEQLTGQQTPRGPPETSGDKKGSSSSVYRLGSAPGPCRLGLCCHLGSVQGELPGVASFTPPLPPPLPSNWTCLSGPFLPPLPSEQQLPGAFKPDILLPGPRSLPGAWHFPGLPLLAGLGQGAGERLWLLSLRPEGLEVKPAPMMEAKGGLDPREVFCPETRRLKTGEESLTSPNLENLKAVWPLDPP
Particulars: protein: recombinant; tags: N-terminal GST; dsDNA, one strand shown. In a few lines: as §1

For another assay, the target named is T8, ETS2 (Homo sapiens, UniProt P15036 1-469).
T8 sequence: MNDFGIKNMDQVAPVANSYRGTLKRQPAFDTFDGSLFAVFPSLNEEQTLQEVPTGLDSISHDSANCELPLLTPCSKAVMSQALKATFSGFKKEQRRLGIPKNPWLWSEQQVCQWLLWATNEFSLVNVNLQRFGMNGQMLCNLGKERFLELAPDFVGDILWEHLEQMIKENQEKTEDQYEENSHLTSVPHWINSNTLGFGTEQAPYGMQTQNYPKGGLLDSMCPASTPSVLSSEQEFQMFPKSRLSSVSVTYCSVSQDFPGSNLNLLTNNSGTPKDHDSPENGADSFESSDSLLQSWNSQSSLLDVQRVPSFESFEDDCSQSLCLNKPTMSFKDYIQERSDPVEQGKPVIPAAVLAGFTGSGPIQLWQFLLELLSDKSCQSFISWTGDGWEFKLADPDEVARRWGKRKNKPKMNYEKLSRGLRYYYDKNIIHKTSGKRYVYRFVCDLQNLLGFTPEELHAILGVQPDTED
The conditions noted are these: protein: recombinant; tags: N-terminal GST; dsDNA, one strand shown. Summed up:
as §1

The target of the next assay is T9, SPDEF (Homo sapiens, UniProt O95238 1-335).
T9 sequence: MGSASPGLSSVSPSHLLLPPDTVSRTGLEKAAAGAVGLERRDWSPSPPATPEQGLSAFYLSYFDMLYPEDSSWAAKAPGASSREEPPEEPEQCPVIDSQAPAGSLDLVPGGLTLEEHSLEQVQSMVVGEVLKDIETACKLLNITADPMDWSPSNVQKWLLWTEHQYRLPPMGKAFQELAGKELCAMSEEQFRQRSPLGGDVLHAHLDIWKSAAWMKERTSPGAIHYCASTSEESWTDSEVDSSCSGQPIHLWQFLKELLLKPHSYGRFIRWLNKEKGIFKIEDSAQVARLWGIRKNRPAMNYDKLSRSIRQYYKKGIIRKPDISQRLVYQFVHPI
The conditions noted are these: protein: recombinant; tags: N-terminal GST; dsDNA, one strand shown. In a few lines: as §1

Another assay concerns the target T10, ETV7 (Homo sapiens, UniProt Q9Y603 1-341).
T10 sequence: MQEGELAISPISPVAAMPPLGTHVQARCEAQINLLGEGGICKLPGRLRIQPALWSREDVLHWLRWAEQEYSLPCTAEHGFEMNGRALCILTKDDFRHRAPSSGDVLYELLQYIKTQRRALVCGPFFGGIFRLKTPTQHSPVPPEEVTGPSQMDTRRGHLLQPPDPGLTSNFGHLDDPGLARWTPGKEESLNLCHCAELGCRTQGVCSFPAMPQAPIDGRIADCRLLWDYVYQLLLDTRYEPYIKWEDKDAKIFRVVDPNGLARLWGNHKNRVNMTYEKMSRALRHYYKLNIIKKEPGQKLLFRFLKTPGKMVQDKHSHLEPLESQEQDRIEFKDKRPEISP
Particulars: protein: recombinant; tags: N-terminal GST; dsDNA, one strand shown. In a few lines: as §1

The target in another assay is T11, ELF5 (Homo sapiens, UniProt Q9UKW6-2 1-255).
T11 sequence: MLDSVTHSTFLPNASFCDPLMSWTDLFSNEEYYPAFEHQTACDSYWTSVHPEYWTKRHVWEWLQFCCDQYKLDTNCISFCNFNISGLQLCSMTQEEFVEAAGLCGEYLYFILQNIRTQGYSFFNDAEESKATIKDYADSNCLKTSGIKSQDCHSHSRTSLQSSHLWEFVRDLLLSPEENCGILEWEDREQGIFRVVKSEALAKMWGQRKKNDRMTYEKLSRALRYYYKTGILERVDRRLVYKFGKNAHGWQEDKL
Particulars: protein: recombinant; tags: N-terminal GST; dsDNA, one strand shown. Summed up: as §1

The target in the next assay is T12, ETV3 (Homo sapiens, UniProt P41162-2 1-143).
T12 sequence: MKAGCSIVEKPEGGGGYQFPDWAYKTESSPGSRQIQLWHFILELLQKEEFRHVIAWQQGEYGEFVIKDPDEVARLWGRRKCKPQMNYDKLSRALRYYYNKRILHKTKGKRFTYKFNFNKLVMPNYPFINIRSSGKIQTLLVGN
The conditions noted are these: protein: recombinant; tags: N-terminal GST; dsDNA, one strand shown. Summed up:
as §1

A further assay addresses ETV6 (Homo sapiens, UniProt P41212 1-452). The conditions noted are these: protein: recombinant; tags: N-terminal GST; dsDNA, one strand shown. Summed up:
as §1

ETV5, sequence (P41161 whole entry): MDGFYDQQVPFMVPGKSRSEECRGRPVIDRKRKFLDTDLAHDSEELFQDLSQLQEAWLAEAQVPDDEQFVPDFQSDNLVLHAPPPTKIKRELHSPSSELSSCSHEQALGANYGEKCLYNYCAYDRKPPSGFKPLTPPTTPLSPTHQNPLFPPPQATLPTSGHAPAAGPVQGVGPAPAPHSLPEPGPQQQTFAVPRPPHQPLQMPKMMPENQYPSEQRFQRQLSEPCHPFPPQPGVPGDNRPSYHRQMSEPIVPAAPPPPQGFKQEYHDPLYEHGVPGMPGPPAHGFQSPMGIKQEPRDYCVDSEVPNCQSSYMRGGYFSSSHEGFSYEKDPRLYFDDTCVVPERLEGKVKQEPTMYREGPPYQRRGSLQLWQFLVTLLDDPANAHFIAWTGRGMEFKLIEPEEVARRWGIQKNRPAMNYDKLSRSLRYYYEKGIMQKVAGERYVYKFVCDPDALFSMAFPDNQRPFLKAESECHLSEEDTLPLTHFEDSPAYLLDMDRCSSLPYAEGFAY
ETV1, sequence (P50549 whole entry): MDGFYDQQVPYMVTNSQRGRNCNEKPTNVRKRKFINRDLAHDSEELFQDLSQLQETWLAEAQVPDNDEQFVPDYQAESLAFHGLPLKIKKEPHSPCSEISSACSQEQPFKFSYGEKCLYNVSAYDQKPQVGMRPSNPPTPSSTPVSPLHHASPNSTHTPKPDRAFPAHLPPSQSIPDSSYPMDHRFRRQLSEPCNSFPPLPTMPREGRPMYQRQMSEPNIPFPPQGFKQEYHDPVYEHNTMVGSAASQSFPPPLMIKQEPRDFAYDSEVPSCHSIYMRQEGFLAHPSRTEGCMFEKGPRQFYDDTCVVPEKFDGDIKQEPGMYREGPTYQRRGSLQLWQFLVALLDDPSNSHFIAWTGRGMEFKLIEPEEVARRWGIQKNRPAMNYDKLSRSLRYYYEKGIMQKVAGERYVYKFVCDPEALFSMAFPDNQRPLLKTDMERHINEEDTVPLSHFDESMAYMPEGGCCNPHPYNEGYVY
ETV6, sequence (P41212 whole entry): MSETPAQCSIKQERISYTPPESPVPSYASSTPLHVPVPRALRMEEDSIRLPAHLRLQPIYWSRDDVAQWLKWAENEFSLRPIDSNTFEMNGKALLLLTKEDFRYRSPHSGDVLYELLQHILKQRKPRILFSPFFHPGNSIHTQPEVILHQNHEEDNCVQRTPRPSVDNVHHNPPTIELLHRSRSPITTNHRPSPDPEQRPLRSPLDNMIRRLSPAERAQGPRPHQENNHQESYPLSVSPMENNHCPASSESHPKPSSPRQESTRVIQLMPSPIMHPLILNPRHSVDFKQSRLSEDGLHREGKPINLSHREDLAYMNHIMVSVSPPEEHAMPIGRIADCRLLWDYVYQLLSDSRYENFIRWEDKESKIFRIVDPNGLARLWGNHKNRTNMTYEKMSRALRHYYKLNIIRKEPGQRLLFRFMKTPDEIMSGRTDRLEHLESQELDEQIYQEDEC
CRX, sequence (O43186 whole entry): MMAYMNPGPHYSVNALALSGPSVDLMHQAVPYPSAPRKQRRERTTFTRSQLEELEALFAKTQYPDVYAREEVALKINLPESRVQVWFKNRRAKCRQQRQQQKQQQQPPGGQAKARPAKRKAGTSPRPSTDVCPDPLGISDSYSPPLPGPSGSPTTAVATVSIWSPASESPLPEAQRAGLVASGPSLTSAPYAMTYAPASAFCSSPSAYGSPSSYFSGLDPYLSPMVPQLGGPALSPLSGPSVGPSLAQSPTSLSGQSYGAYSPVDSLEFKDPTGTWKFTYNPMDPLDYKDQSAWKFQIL
HSF1, sequence (Q00613 whole entry): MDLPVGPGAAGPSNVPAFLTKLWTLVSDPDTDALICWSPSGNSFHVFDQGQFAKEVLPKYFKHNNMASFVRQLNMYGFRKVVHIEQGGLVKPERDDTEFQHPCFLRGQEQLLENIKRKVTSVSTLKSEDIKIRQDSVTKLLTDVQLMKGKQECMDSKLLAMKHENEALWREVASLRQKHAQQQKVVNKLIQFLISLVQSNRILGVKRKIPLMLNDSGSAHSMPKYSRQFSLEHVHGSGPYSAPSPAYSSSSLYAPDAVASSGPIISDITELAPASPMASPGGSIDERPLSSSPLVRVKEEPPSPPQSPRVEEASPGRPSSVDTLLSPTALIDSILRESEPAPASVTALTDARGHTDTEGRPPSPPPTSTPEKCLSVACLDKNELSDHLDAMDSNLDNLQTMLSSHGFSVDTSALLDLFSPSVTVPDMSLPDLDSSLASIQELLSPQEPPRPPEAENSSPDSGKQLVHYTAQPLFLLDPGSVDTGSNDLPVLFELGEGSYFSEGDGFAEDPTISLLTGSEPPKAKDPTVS
ELF4, sequence (Q99607 whole entry): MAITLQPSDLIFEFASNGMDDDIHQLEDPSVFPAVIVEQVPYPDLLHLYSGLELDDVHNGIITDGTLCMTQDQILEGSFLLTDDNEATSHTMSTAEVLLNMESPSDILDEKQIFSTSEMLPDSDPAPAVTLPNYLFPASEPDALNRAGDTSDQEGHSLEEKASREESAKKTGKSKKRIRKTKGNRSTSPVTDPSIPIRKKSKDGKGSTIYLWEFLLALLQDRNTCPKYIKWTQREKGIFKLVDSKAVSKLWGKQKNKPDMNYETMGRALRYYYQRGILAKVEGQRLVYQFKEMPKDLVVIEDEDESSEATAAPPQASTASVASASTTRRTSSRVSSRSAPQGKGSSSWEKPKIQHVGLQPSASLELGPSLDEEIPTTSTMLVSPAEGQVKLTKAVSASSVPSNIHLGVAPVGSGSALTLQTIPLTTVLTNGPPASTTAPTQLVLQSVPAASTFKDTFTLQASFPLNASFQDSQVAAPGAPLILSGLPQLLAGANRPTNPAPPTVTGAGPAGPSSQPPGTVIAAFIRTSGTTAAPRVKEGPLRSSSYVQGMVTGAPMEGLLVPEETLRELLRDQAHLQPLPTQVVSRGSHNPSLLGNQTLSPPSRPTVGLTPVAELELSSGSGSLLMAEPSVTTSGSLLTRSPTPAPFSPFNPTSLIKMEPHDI

Consider ATTATA, for which the binding signal is 1.32 fold enrichment (6-mer frequency, TF over GST control) with FEV; 1.29 fold enrichment (6-mer frequency, TF over GST control) in the assay with ETV5; 2.05 fold enrichment (6-mer frequency, TF over GST control) with HSF1; 1.36 fold enrichment (6-mer frequency, TF over GST control) with SPIC; 1.24 fold enrichment (6-mer frequency, TF over GST control) with ELF4; 1.29 fold enrichment (6-mer frequency, TF over GST control) in the assay with ELK4. The binding signal with ETV2 was 1.42 fold enrichment (6-mer frequency, TF over GST control); with ELF3, 1.39 fold enrichment (6-mer frequency, TF over GST control); with CRX it was 3.2 fold enrichment (6-mer frequency, TF over GST control); with ETV1, 1.3 fold enrichment (6-mer frequency, TF over GST control); in the assay with ERF, 1.3 fold enrichment (6-mer frequency, TF over GST control); in the assay with ETV3L, 1.33 fold enrichment (6-mer frequency, TF over GST control). Further, the binding signal in the assay with ETS2 was 1.37 fold enrichment (6-mer frequency, TF over GST control); with SPDEF it was 1.23 fold enrichment (6-mer frequency, TF over GST control); in the assay with ETV7, 1.37 fold enrichment (6-mer frequency, TF over GST control); with ELF5, 1.24 fold enrichment (6-mer frequency, TF over GST control); with ETV3, 1.28 fold enrichment (6-mer frequency, TF over GST control); with ETV6 it was 1.3 fold enrichment (6-mer frequency, TF over GST control).
